One sequence from PMC7862700, “An all-to-all approach to the identification of sequence-specific readers for epigenetic DNA modifications on cytosine” can be followed below.

What all share (assay): DAPPL (digital affinity profiling via proximity ligation, sequencing); 10 mM Tris-HCl pH 7.5, 50 mM NaCl, 1 mM DTT, 4% glycerol, room temperature, 30 min; GST-TFs on glutathione beads, 16-mer random dsDNA library, 0.1% formaldehyde crosslink after washing; high values mean tight binding
One assay addresses T1, FLI1 (Homo sapiens, UniProt Q01543 1-452).
T1 sequence: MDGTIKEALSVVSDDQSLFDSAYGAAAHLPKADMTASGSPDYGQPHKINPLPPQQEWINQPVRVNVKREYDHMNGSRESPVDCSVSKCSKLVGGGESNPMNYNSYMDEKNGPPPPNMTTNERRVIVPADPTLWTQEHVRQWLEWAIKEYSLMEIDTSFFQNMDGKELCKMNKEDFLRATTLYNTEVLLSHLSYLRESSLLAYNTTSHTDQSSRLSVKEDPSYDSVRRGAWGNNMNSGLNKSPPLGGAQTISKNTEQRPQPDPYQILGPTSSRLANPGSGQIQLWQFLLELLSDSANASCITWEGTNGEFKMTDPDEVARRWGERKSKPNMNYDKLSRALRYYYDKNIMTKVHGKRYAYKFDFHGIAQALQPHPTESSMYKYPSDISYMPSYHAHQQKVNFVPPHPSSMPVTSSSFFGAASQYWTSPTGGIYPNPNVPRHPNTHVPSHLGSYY
Conditions: protein: recombinant; tags: N-terminal GST; dsDNA, one strand shown. The procedure, abridged: (§1)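 After expression in yeast as GST fusions, human transcription factors were bound to glutathione beads, DNA-barcoded and mixed with a tag-only sample. The pools were incubated with 200 nmole of a 16-mer random double-stranded DNA library in Tris/NaCl/DTT/glycerol buffer (30 min, room temperature), washed and crosslinked with 0.1% formaldehyde. Proximity ligation with BsaI/T4 ligase ran for 1 h at 37 °C, before PCR amplification and sequencing on an Illumina NextSeq500. Binding signal is a hexamer's read frequency for a factor divided by its frequency for the tag-only sample.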

The next assay has as its target T2, ELK1 (Homo sapiens, UniProt P19419 1-428).
T2 sequence: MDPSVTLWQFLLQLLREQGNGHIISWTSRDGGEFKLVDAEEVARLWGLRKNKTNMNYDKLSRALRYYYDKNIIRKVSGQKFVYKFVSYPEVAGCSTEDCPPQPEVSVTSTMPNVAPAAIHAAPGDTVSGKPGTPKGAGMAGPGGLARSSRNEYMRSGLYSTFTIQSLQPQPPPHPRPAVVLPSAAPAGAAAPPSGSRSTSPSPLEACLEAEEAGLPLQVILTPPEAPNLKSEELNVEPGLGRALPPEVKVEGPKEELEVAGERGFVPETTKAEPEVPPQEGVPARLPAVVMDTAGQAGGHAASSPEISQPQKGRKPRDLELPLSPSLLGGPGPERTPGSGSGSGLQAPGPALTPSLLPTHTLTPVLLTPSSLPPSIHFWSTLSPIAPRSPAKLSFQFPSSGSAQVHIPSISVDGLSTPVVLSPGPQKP
Conditions: protein: recombinant; tags: N-terminal GST; dsDNA, one strand shown. The method, boiled down:
as §1

A further assay has as its target T3, GABPA (Homo sapiens, UniProt Q06546 1-454).
T3 sequence: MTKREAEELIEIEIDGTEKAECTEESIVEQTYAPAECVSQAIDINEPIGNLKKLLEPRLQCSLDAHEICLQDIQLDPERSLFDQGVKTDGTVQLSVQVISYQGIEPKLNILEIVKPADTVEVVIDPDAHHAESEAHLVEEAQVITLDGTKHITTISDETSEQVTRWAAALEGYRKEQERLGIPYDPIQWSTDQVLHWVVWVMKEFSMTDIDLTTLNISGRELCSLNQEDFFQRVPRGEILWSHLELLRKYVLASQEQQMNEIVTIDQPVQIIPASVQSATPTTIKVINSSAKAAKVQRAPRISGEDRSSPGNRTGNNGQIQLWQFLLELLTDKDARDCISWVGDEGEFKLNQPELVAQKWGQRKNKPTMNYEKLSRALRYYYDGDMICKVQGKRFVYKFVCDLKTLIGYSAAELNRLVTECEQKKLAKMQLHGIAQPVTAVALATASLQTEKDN
Particulars: protein: recombinant; tags: N-terminal GST; dsDNA, one strand shown. The method, boiled down: as §1

Another assay concerns the target T4, ERG (Homo sapiens, UniProt P11308 1-479).
T4 sequence: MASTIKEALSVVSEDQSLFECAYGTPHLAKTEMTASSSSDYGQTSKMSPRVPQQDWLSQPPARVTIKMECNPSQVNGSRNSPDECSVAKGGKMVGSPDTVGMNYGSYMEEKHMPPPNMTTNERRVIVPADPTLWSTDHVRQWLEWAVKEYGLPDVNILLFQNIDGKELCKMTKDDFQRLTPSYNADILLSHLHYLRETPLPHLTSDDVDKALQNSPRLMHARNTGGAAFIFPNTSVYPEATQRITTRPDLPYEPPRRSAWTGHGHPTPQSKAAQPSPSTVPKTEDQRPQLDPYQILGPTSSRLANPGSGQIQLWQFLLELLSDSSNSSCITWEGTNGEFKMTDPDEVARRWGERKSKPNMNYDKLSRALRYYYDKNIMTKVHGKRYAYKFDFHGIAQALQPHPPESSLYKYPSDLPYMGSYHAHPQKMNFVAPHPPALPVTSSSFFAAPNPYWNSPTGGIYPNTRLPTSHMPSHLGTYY
Particulars: protein: recombinant; tags: N-terminal GST; dsDNA, one strand shown. The procedure, abridged:
as §1

A further assay has as its target ELF1 (Homo sapiens, UniProt P32519 1-619). Particulars: protein: recombinant; tags: N-terminal GST; dsDNA, one strand shown. The procedure, abridged:
as §1

Another assay concerns the target T5, EHF (Homo sapiens, UniProt Q9NZC4 1-300).
T5 sequence: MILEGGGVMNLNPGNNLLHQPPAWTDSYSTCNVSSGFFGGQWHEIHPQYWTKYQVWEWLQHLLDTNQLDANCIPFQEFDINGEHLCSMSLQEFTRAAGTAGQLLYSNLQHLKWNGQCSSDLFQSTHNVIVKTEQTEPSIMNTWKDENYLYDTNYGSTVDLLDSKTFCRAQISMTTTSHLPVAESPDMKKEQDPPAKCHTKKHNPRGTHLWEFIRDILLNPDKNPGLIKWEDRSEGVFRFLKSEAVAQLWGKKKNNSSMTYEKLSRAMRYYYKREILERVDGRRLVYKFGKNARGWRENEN
Conditions: protein: recombinant; tags: N-terminal GST; dsDNA, one strand shown. The method, boiled down:
as §1

In another assay the target is SPI1 (Homo sapiens, UniProt P17947 1-270). Particulars: protein: recombinant; tags: N-terminal GST; dsDNA, one strand shown. The procedure, abridged: as §1
The target of another assay is SPIB (Homo sapiens, UniProt Q01892 1-262). Particulars: protein: recombinant; tags: N-terminal GST; dsDNA, one strand shown. The method, boiled down: as §1
Another assay has as its target T6, ELK3 (Homo sapiens, UniProt P41970 1-407).
T6 sequence: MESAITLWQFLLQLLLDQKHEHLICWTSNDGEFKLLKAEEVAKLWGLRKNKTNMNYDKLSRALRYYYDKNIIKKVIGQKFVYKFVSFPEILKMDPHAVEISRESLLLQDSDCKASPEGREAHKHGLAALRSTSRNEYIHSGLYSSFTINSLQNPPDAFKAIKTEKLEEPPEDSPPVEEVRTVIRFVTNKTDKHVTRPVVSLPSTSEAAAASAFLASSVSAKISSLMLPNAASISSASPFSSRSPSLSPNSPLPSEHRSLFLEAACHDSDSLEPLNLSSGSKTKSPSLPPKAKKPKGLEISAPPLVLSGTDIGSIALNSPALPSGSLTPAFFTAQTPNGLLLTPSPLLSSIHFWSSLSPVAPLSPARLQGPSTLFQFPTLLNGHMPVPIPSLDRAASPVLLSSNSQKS
Particulars: protein: recombinant; tags: N-terminal GST; dsDNA, one strand shown. The method, boiled down:
as §1

For the next assay, the target named is T7, FEV (Homo sapiens, UniProt Q99581 1-238).
T7 sequence: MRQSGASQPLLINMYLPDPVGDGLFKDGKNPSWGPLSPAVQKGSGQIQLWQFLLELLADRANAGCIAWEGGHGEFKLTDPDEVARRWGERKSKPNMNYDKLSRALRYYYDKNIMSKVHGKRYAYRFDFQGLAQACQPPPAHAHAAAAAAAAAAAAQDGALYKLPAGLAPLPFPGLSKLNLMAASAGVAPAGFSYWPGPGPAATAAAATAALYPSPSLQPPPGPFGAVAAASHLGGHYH
Conditions: protein: recombinant; tags: N-terminal GST; dsDNA, one strand shown. The method, boiled down:
as §1

The target in a further assay is ETV5 (Homo sapiens, UniProt P41161 1-510). Particulars: protein: recombinant; tags: N-terminal GST; dsDNA, one strand shown. The method, boiled down:
as §1

The target of a further assay is HSF1 (Homo sapiens, UniProt Q00613 1-529). Conditions: protein: recombinant; tags: N-terminal GST; chain copies: 3; dsDNA, one strand shown. The method, boiled down:
as §1

Another assay has as its target T8, SPIC (Homo sapiens, UniProt Q8N5J4 1-248).
T8 sequence: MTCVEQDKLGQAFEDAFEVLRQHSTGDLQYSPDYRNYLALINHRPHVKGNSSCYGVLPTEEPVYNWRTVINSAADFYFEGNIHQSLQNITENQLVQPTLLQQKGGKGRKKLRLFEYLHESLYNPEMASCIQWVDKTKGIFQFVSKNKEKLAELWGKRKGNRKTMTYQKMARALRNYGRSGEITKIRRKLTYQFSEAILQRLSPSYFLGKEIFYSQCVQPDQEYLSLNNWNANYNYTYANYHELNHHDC
Particulars: protein: recombinant; tags: N-terminal GST; dsDNA, one strand shown. The method, boiled down:
as §1

The next assay addresses ELF4 (Homo sapiens, UniProt Q99607 1-663). Conditions: protein: recombinant; tags: N-terminal GST; dsDNA, one strand shown. The method, boiled down: as §1
For the next assay, the target named is T9, ELK4 (Homo sapiens, UniProt P28324-2 1-405).
T9 sequence: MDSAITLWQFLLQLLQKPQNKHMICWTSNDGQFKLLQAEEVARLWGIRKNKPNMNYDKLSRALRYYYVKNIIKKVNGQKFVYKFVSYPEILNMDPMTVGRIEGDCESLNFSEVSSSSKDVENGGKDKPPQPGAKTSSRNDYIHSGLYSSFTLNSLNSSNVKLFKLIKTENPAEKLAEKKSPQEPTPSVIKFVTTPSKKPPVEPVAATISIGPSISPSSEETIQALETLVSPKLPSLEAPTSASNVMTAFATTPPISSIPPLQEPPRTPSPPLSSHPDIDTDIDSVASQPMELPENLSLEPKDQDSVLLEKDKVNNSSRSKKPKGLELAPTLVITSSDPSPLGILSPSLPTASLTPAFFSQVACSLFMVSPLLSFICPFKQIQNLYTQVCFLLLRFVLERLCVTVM
Conditions: protein: recombinant; tags: N-terminal GST; dsDNA, one strand shown. The procedure, abridged:
as §1

The target of the next assay is T10, ETV2 (Homo sapiens, UniProt O00321 1-342).
T10 sequence: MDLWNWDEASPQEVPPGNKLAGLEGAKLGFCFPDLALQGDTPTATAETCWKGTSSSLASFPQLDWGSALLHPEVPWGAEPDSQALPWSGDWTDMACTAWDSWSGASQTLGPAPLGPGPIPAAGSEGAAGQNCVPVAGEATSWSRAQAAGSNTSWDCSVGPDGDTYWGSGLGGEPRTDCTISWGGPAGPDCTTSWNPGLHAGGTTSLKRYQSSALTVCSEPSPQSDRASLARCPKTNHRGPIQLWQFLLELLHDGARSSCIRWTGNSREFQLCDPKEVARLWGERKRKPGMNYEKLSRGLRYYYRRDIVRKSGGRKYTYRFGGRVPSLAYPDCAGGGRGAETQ
Conditions: protein: recombinant; tags: N-terminal GST; dsDNA, one strand shown. The method, boiled down: as §1

For another assay, the target named is T11, ELF3 (Homo sapiens, UniProt P78545 1-371).
T11 sequence: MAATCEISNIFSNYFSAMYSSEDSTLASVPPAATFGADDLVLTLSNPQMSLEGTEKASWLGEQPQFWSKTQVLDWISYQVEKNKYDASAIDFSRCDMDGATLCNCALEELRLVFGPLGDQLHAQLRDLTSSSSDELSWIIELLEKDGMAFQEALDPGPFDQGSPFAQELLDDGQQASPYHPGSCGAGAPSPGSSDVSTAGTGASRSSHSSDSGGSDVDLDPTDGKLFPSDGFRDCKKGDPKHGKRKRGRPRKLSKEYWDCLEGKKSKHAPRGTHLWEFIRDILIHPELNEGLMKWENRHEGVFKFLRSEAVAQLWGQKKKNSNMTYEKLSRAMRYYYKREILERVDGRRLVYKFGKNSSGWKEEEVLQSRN
Conditions: protein: recombinant; tags: N-terminal GST; dsDNA, one strand shown. The procedure, abridged:
as §1

The next assay deals with CRX (Homo sapiens, UniProt O43186 1-299). Particulars: protein: recombinant; tags: N-terminal GST; dsDNA, one strand shown. The method, boiled down: as §1
Another assay concerns the target ETV1 (Homo sapiens, UniProt P50549 1-477). Particulars: protein: recombinant; tags: N-terminal GST; dsDNA, one strand shown. The method, boiled down: as §1

Sequence of ETV1 (P50549 whole entry): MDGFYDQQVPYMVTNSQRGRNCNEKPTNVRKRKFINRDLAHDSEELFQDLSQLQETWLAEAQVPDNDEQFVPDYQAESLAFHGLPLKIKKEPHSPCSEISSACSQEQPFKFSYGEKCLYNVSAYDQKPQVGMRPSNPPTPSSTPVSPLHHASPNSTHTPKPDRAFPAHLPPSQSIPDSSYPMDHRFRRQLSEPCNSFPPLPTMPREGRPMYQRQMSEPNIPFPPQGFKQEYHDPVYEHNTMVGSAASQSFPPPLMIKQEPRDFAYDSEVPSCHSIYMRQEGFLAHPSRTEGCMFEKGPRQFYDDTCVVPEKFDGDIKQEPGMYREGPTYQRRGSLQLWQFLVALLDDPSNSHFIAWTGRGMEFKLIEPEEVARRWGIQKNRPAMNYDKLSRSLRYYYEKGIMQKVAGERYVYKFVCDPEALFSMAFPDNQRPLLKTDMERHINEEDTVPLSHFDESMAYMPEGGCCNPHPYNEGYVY
Sequence of ELF4 (Q99607 whole entry): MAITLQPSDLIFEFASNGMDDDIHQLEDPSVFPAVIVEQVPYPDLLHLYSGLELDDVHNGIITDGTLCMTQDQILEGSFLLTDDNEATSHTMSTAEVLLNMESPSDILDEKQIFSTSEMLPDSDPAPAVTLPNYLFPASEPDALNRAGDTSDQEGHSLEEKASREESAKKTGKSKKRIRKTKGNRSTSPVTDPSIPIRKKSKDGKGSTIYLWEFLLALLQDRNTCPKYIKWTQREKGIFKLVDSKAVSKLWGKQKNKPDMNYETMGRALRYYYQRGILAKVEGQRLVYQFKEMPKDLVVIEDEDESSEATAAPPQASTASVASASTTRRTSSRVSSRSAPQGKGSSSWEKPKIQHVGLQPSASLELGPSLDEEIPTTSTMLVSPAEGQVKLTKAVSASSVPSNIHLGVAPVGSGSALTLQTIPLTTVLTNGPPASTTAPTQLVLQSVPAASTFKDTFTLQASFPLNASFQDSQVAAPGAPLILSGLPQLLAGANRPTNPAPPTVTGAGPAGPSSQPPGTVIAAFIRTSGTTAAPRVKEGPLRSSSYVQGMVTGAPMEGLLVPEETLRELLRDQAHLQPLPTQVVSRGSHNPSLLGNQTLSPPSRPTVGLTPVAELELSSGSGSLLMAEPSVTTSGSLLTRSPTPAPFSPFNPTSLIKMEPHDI
Sequence of ELF1 (P32519 whole entry): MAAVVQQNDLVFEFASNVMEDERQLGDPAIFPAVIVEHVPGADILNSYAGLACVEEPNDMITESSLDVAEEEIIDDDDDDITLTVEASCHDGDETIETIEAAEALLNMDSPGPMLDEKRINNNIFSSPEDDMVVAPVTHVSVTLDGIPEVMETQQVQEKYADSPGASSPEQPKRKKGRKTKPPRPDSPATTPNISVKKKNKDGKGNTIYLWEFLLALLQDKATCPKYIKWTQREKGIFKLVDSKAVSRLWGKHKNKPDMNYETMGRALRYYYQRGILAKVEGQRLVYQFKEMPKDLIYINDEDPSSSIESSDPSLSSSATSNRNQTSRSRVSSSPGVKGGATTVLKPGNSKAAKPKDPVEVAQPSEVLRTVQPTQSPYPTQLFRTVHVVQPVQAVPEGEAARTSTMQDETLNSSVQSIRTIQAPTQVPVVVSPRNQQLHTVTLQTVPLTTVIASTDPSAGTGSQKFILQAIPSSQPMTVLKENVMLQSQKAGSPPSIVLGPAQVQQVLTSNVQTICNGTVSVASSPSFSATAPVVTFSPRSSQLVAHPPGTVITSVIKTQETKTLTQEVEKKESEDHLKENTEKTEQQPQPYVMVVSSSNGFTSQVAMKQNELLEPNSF
Sequence of ETV5 (P41161 whole entry): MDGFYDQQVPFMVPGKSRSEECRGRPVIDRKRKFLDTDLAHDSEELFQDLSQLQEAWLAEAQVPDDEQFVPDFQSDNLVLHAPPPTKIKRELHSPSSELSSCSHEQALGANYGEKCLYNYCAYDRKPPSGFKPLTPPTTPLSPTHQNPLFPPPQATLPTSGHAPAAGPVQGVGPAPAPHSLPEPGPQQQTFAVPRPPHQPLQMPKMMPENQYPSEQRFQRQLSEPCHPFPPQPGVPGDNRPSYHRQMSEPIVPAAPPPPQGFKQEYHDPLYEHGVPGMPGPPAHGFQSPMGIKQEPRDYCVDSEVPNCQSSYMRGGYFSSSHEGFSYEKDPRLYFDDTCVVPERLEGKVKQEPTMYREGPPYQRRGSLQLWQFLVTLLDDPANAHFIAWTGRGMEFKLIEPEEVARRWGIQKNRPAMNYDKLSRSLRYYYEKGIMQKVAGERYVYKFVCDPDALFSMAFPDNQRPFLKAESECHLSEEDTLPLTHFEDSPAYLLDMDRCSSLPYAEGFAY
Sequence of SPIB (Q01892 whole entry): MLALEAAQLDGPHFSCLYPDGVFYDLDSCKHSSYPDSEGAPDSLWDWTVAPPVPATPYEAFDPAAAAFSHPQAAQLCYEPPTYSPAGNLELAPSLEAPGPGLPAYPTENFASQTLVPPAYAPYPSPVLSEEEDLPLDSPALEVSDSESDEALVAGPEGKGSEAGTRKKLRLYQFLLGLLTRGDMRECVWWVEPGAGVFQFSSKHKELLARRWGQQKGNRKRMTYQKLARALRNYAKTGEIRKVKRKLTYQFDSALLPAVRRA
Sequence of CRX (O43186 whole entry): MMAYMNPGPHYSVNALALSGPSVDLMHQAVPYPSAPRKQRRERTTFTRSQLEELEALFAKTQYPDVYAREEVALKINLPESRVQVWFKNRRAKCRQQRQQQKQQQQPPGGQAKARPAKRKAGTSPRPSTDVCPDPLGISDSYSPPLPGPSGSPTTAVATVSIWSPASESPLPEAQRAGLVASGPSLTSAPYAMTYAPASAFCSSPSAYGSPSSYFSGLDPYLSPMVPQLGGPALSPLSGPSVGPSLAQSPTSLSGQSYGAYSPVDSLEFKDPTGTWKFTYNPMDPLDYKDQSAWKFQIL
Sequence of HSF1 (Q00613 whole entry): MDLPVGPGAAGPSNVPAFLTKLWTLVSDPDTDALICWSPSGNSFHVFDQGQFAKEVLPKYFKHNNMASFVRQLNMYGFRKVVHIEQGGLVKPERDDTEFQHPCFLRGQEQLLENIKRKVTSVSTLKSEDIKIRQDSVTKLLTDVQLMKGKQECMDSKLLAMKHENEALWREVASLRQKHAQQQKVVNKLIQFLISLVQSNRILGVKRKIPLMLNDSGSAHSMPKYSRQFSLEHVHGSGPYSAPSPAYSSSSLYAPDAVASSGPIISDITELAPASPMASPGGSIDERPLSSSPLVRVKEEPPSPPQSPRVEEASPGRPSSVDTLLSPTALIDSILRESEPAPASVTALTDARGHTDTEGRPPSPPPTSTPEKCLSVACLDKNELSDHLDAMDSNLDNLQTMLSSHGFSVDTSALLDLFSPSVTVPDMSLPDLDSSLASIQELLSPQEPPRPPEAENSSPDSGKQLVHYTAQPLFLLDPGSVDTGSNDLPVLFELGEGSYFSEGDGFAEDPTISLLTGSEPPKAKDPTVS

Regarding TTTCTT, the binding signal in the assay with FLI1 is 1.42 fold enrichment (6-mer frequency, TF over GST control); with ELK1, 1.3 fold enrichment (6-mer frequency, TF over GST control); in the assay with GABPA, 1.42 fold enrichment (6-mer frequency, TF over GST control); in the assay with ERG, 1.37 fold enrichment (6-mer frequency, TF over GST control); in the assay with ELF1, 1.38 fold enrichment (6-mer frequency, TF over GST control); with EHF it was 1.29 fold enrichment (6-mer frequency, TF over GST control). The binding signal was 1.37 fold enrichment (6-mer frequency, TF over GST control) with SPI1; 1.24 fold enrichment (6-mer frequency, TF over GST control) with SPIB; 1.31 fold enrichment (6-mer frequency, TF over GST control) in the assay with ELK3; 1.23 fold enrichment (6-mer frequency, TF over GST control) with FEV; 1.22 fold enrichment (6-mer frequency, TF over GST control) in the assay with ETV5; 1.7 fold enrichment (6-mer frequency, TF over GST control) with HSF1. The binding signal is 1.24 fold enrichment (6-mer frequency, TF over GST control) with SPIC; 1.33 fold enrichment (6-mer frequency, TF over GST control) with ELF4; 1.17 fold enrichment (6-mer frequency, TF over GST control) in the assay with ELK4; 1.24 fold enrichment (6-mer frequency, TF over GST control) in the assay with ETV2; 1.3 fold enrichment (6-mer frequency, TF over GST control) with ELF3; 1.46 fold enrichment (6-mer frequency, TF over GST control) in the assay with CRX. In addition, in the assay with ETV1, the binding signal is 1.38 fold enrichment (6-mer frequency, TF over GST control).
